High-throughput results as filed in PubChem BioAssay.
CBX7 inh: CBX7 inhibition, primary AlphaScreen; actives 1.1% (n = 66,000); O95931; normalised signal (fraction of DMSO) (concentration not given with the values); AlphaScreen His6-CBX7 / biotin-H3K27me3 peptide binding; stronger effect = lower value; in the data active means normalised signal below about 0.5
Target sequence (O95931 whole entry, looked up): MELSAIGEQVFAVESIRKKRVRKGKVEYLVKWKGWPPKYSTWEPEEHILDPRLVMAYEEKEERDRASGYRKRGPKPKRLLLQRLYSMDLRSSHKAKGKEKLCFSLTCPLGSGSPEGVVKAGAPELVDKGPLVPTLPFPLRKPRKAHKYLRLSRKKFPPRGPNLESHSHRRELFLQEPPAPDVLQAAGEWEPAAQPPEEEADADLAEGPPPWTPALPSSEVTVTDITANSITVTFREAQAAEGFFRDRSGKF
Starred values were filed as active, the others as inactive; ! = a repeat was not active. This excerpt belongs to a sample that is enriched for hits.

Screening Cc1ccc(Nc2c(-c3ccccn3)nc3cccc(C)n23)cc1 returned CBX7 inh 0.00144*.
Screening Cc1ccc(Nc2nc(-c3cccnc3)cs2)c(C)c1 returned CBX7 inh 0.882.
Screening CCOC(=O)c1cnc2c(C)cc(Cl)cc2c1Nc1ccc(Cl)cc1C returned CBX7 inh 1.18.
`CCc1ccc2oc(-c3cccc(NC(=O)c4ccc(C)cc4)c3)nc2c1` gave CBX7 inh 1.07.
`CCN(CC)C(C(=O)NC1CCCCC1)c1ccccc1` (stereo not given) gave CBX7 inh 1.1.
`Cc1cccc(-c2nc(C(=O)NCCCN3CCOCC3)c(C)o2)c1` gave CBX7 inh 1.02.
For COc1ccc(-c2noc(-c3ccc(Br)cc3)n2)cc1OC the results were CBX7 inh 1.29.
Screening Cc1ccn2c(NC(=O)CCc3ccccc3)c(-c3ccc(F)cc3)nc2c1 returned CBX7 inh 0.985.
COC(=O)c1nnn(-c2nonc2N)c1CSc1nc2ccccc2o1 was read as CBX7 inh 1.
CCCCN(CCCC)S(=O)(=O)c1ccc(C(=O)Nc2nnc(CC)o2)cc1 was read as CBX7 inh 0.0506*.
For CC(C)c1ccc2oc(-c3ccc(NC(=O)c4ccc(Cl)cc4)cc3)nc2c1 the results were CBX7 inh 0.97.
`CCCCn1cnc2cc(NCc3ccc(Cl)cc3)ccc21` gave CBX7 inh 0.223*.
Cc1ccc(Nc2c(-c3ccccn3)nc3ccc(Cl)cn23)cc1 was read as CBX7 inh 0.765.
Screening COc1cc(-c2nc(-c3ccc(C)c(C)c3)c(-c3ccccc3)[nH]2)cc2c1OCO2 returned CBX7 inh 0.705.
Cc1ccc(Cc2c(C)nc3nc(SCC(=O)NCc4ccccc4Cl)nn3c2C)cc1 was read as CBX7 inh 0.863.
Screening COc1cccc(-c2nc(C(=O)NCCc3ccc(C)cc3)c(C)o2)c1 returned CBX7 inh 1.1.
For O=C(NCCNC(=O)C1CCCNC1=O)c1ccc(Cl)cc1 (stereo not given) the results were CBX7 inh 1.03.
`CC(C)(C)c1ccc2c(c1)N(CC(=O)NCCN1CCN(Cc3ccccc3)CC1)C(=O)CO2` gave CBX7 inh 0.977.
Screening CCc1nnc(NC(=O)c2ccc(S(=O)(=O)N(CC)CC)cc2)o1 returned CBX7 inh 0.103*.
Screening CC1CCCN(S(=O)(=O)c2ccc(C(=O)Nc3nnc(-c4ccccc4Cl)o3)cc2)C1 (stereo not given) returned CBX7 inh 0.0102*.
`CC(=O)Nc1nonc1NC(=O)CSc1nc2ccccc2[nH]1` gave CBX7 inh 1.23.
`N#Cc1ccccc1NC(=O)Cn1nc(Cc2ccncc2)c2ccccc2c1=O` gave CBX7 inh 1.09.
CN(Cc1ccccc1)C(=O)c1cc(-c2ccccc2O)on1 was read as CBX7 inh 0.956.
`CCCCN(CC)S(=O)(=O)c1ccc(C(=O)Nc2nc(-c3ccncc3)cs2)cc1` gave CBX7 inh 1.02.
For CN(C1CCCCC1)S(=O)(=O)c1ccc(C(=O)Nc2nnc(C3CC3)o2)cc1 the results were CBX7 inh 0.0285*.
COc1cccc(CNC(=O)Cn2nc(Cc3cccnc3)c3ccccc3c2=O)c1 was read as CBX7 inh 0.99.
CC(=O)Nc1nc(C)c(-c2csc(Nc3ccc(Cl)cc3)n2)s1 was read as CBX7 inh 1.01.
Screening COc1cc(-c2nc(-c3ccc(C)c(C)c3)c(-c3ccc(C)c(C)c3)[nH]2)cc(OC)c1O returned CBX7 inh 0.494*.
CCc1ccc(CNc2ccc3c(c2)ncn3C)cc1 was read as CBX7 inh 0.532.
COc1ccc(Cl)cc1S(=O)(=O)NCCc1c(C)[nH]c2ccc(C)cc12 was read as CBX7 inh 0.477*.
Screening CC1CCCCN1c1nnc(NC(=O)Nc2ccc(F)cc2)s1 (stereo not given) returned CBX7 inh 0.786.
`Cc1ccc2c(c1)c(=O)c(C(=O)c1ccccc1)cn2Cc1ccccc1` gave CBX7 inh 0.62.
`Cc1cc(N2CCCCC2)nc2ccc(NC(=O)CCC(=O)O)cc12` gave CBX7 inh 1.09.
`O=C1CC(c2ccccc2)CC2=C1C(c1ccc(Cl)cc1)Nc1ccc(C(=O)c3ccccc3)cc1N2` (stereo not given) gave CBX7 inh 0.856.
For CCc1ccc(NC(=O)CSc2nnc(CNC(=O)c3cc(OC)c(OC)c(OC)c3)o2)cc1 the results were CBX7 inh 0.894.
Cc1ccccc1NCC(O)Cn1c(C)c(C)c2ccccc21 (stereo not given) was read as CBX7 inh 0.812.
For COc1ccccc1OCc1nc(C#N)c(N2CCN(c3ccccc3)CC2)o1 the results were CBX7 inh 0.516.
`O=C(NCCOc1ccccc1)c1cc(-c2ccccc2)nc2c(Br)cc(Br)cc12` gave CBX7 inh 1.07.
Screening Cc1ccc(C)c(NCC(O)Cn2c3ccccc3c3ccccc32)c1 (stereo not given) returned CBX7 inh 0.681.
CCn1cnc2cc(NCc3ccccc3OC)ccc21 was read as CBX7 inh 0.959.
For COc1ccc(Cl)cc1S(=O)(=O)NCCc1c(C)[nH]c2ccc(F)cc12 the results were CBX7 inh 0.924.
For Cc1oc(-c2ccc(Cl)cc2)nc1C(=O)NCCN1CCOCC1 the results were CBX7 inh 1.03.
